The values below come from PubChem BioAssay (NCI).

This is part of a sample that, as a whole, favours compounds with a hit. Of some 83,000 tested, about 20% had one in any assay.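 96-well plates, one dose, 48 hours. Percent growth reported; active if below 10.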 Unmarked numbers belong to inactive results. Active and inactive are the calls of the source.

Some test systems named below: DU-145 prostate; K-562 leukemia; MALME-3M melanoma; MDA-MB-231 breast; SF-268 CNS; SF-295 CNS; SF-539 CNS; M14 melanoma; HCT-15 colon; HT29 colon; SNB-75 CNS; SNB-19 CNS; U251 CNS; PC-3 prostate; SK-MEL-5 melanoma; UACC-62 melanoma; SK-MEL-28 melanoma; UACC-257 melanoma; LOX IMVI melanoma; RXF 393 renal.
Holding throughout (assay): NCI-60 one-dose screen, 48 h (100 = growth as untreated, 0 = no growth, -100 = all killed)
What all share (conditions): 10 µM unless noted

As for `C=CC(=O)N[C@@H](Cc1ccc(-c2cc(Cl)cc(Cl)c2)cc1)[C@@H](O)[C@H](O)C(=O)O`, the growth with DU-145 prostate was 109%; in the assay on K-562 leukemia, 101%; with MALME-3M melanoma, 96.6%; with MDA-MB-231 breast, 104%; in the assay on SF-268 CNS, 101%; in the assay with SF-295 CNS, 100%. Besides, the growth was 94.9% in the assay on SF-539 CNS; 99.4% with M14 melanoma; 104% in the assay with HCT-15 colon; 87.9% with HT29 colon; 104% in the assay on SNB-75 CNS; 98.1% in the assay with SNB-19 CNS. Besides, the growth in the assay with U251 CNS was 92.1%; with PC-3 prostate, 89.4%; in the assay with SK-MEL-5 melanoma, 99.3%; in the assay with UACC-62 melanoma it was 89.3%; in the assay with SK-MEL-28 melanoma, 107%.
Take `Cc1nc(-c2ccccc2)cc2c(O)c(C(=O)N/N=C/c3ccc(N(C)C)cc3)[nH]c(=O)c12`: the growth was 75.1% with DU-145 prostate; 62.6% in the assay with K-562 leukemia; 98.2% with MALME-3M melanoma; 71.7% in the assay with MDA-MB-231 breast; 81.7% in the assay with SF-268 CNS; 94.1% with SF-295 CNS. Further, the growth in the assay on SF-539 CNS was 69.7%; with UACC-257 melanoma it was 106%; with HCT-15 colon, 83.1%; with HT29 colon it was 72.9%; with SNB-75 CNS it was 62.2%; in the assay with SNB-19 CNS, 117%. Further, the growth in the assay on U251 CNS is 41.8%; with SK-MEL-5 melanoma, 83.4%; with UACC-62 melanoma it was 97.3%; with LOX IMVI melanoma, 75.8%; in the assay on SK-MEL-28 melanoma, 80.2%.
For `COc1ccc(OC)c(/C=C2\COc3ccc(O)cc3C2=O)c1`, the growth with DU-145 prostate was 107%; in the assay on K-562 leukemia, 9.33% (active); with MALME-3M melanoma it was 81.9%; in the assay with MDA-MB-231 breast it was 98.3%; with SF-268 CNS it was 99.2%; with SF-295 CNS, 102%. Also, the growth in the assay with SF-539 CNS is 90.5%; with UACC-257 melanoma, 99.4%; with HCT-15 colon, 78.5%; with HT29 colon, 45.9%; with SNB-75 CNS, 116%; in the assay on SNB-19 CNS, 84.5%. The growth was 84.6% in the assay with U251 CNS, 95.2% in the assay with PC-3 prostate, 84.3% in the assay on UACC-62 melanoma and 94.9% in the assay on SK-MEL-28 melanoma.
In the case of `O=C1/C(=C/c2ccccc2[N+](=O)[O-])COc2ccc(O)c(O)c21`, the growth in the assay on DU-145 prostate was 2.13% (active); in the assay with K-562 leukemia it was 4.47% (active); in the assay on MALME-3M melanoma, -31.6% (active); in the assay with MDA-MB-231 breast it was -16.7% (active); with SF-268 CNS it was 0.467% (active); in the assay on SF-295 CNS, 58.3%. Also, the growth in the assay with SF-539 CNS was -69.4% (active); with UACC-257 melanoma it was -8.55% (active); in the assay on HCT-15 colon, -11.8% (active); with SNB-75 CNS, 22.8%; with SNB-19 CNS, 26.5%; in the assay with U251 CNS it was 2.61% (active). Further, the growth is -0.516% (active) in the assay on PC-3 prostate, -86.6% (active) in the assay with UACC-62 melanoma, -73.2% (active) in the assay on LOX IMVI melanoma and -13.6% (active) in the assay on SK-MEL-28 melanoma.
For `O=C(CCCCCCCn1cc(-c2cccnc2)nn1)Nc1ccccc1-c1ccccc1`, the growth is 37.2% with DU-145 prostate; 23.7% with K-562 leukemia; 59.6% in the assay on MDA-MB-231 breast; 80.4% in the assay with RXF 393 renal; 63.8% in the assay on SF-268 CNS; -15.9% (active) with SF-295 CNS. Besides, the growth in the assay with SF-539 CNS is -7.88% (active); in the assay with UACC-257 melanoma it was 65.6%; in the assay on M14 melanoma it was 17.3%; in the assay on HCT-15 colon it was 24.1%; in the assay on HT29 colon it was 39%; in the assay with SNB-75 CNS, 92.3%. The growth is 48.2% in the assay on SNB-19 CNS; 31.1% in the assay on U251 CNS; 49.3% in the assay with PC-3 prostate; 30.5% in the assay on SK-MEL-5 melanoma; 60.6% in the assay on UACC-62 melanoma; 57.3% in the assay with LOX IMVI melanoma. For the same compound, in the assay on SK-MEL-28 melanoma, the growth was 71%.
For `O=C(c1ccccc1)c1ccc(Cl)c([N+](=O)[O-])c1`, the growth with DU-145 prostate is 75.4%; in the assay on K-562 leukemia it was 7.38% (active); in the assay on MDA-MB-231 breast it was 114%; with RXF 393 renal it was 104%; in the assay with SF-268 CNS it was 88.6%; in the assay on SF-295 CNS, 99%. Moreover, the growth in the assay with SF-539 CNS was 97.9%; in the assay on UACC-257 melanoma, 87.6%; in the assay with M14 melanoma it was 94.6%; in the assay on HCT-15 colon, 90%; with HT29 colon, 83%; with SNB-75 CNS, 87.7%. In addition, the growth with SNB-19 CNS is 98.5%; in the assay with U251 CNS, 97.1%; in the assay with PC-3 prostate, 90.2%; in the assay on SK-MEL-5 melanoma it was 101%; with UACC-62 melanoma, 93.2%; in the assay on LOX IMVI melanoma, 37.1%. For the same compound, the growth in the assay with SK-MEL-28 melanoma was 96.8%.
For the compound `c1ccc([P+](CCCc2n(Cc3ccc4ccccc4c3)c3ccccc3[n+]2Cc2ccc3ccccc3c2)(c2ccccc2)c2ccccc2)cc1`, the growth in the assay on DU-145 prostate was 82.1%; with K-562 leukemia, 23.7%; with MALME-3M melanoma it was 65.2%; with MDA-MB-231 breast, 51%; in the assay with SF-268 CNS, 79%; in the assay on SF-295 CNS, 41.1%. In addition, the growth is 36.8% in the assay with SF-539 CNS; 84% in the assay with UACC-257 melanoma; 85.5% with HCT-15 colon; 23.9% in the assay on HT29 colon; 91% with SNB-75 CNS; 38.5% with SNB-19 CNS. The growth in the assay with U251 CNS is 46.5%; in the assay with PC-3 prostate, 67.5%; with LOX IMVI melanoma, 13.8%; with SK-MEL-28 melanoma, 37.1%.
With `COc1ccc(/C(C)=C(\c2ccc(Cl)cc2)c2ccc(OCCN3CCCC3)cc2)cc1F`, the growth in the assay on DU-145 prostate was 49.6%; in the assay with K-562 leukemia, -1.68% (active); in the assay on MALME-3M melanoma it was -38.2% (active); in the assay with MDA-MB-231 breast, 36.7%; in the assay on SF-268 CNS it was 54.7%; in the assay on SF-295 CNS, -42.9% (active). For the same compound, the growth with SF-539 CNS is 3.19% (active); in the assay with UACC-257 melanoma, 2.99% (active); in the assay with HCT-15 colon it was 1.16% (active); with HT29 colon, -10.5% (active); in the assay with SNB-75 CNS it was 47.6%; in the assay on SNB-19 CNS, 42.8%. Also, the growth in the assay with U251 CNS is 19.1%; in the assay with PC-3 prostate, 30%; with UACC-62 melanoma, -30.2% (active); in the assay with LOX IMVI melanoma, -88.3% (active); with SK-MEL-28 melanoma, -42.1% (active).
As to `COc1cc2oc(-c3cccc(C(=O)Nc4ccc(C)cc4)c3)cc(=O)c2c(OC)c1OC`, the growth in the assay with DU-145 prostate was 48.2%; in the assay with K-562 leukemia, 28%; in the assay with MALME-3M melanoma, 27.3%; with RXF 393 renal, -7.43% (active); in the assay with SF-268 CNS it was 57.7%; with SF-295 CNS it was -47% (active). Besides, the growth in the assay on SF-539 CNS is 45.8%; with UACC-257 melanoma it was 29.9%; with HCT-15 colon it was 17.6%; in the assay with HT29 colon, 11.2%; in the assay with SNB-75 CNS it was 45.5%; in the assay on SNB-19 CNS it was 67.9%. Besides, the growth was 42.1% in the assay on U251 CNS; 45% in the assay with PC-3 prostate; -60.3% (active) with SK-MEL-5 melanoma; -33.8% (active) with UACC-62 melanoma; -7.81% (active) in the assay with LOX IMVI melanoma; 7.12% (active) in the assay on SK-MEL-28 melanoma.
